Test results as given in PubChem BioAssay AID1347428 (National Center for Advancing Translational Sciences (NCATS), 2020).
In all, about 91,000 compounds went through this assay and about 290 (0.32%) were called active. Entries that show only a call come without a potency. Another 7% or so got no clear call; they are omitted. Calls come from the whole dose curve; as a rule, active = well fitted inhibition curve with a large enough effect; inconclusive = small, poorly fitted or top-dose-only effect; inactive = no such curve, though single readings can be large or run the other way. For the sample, actives were picked, then their nearest neighbours and some compounds at random.

target: Single-stranded DNA cytosine deaminase (Homo sapiens) (UniProt Q9GZX7); assay: Primary qHTS assay for inhibitors of Activation Induced Cytidine Deaminase (AID): AID signal; conditions: AID deamination FRET fluorescence, UDG-coupled, 4 h; series mostly up to 115 µM; note: nearly all actives have a fitted effect of over 25% in size
Sequence (Q9GZX7 whole entry, looked up): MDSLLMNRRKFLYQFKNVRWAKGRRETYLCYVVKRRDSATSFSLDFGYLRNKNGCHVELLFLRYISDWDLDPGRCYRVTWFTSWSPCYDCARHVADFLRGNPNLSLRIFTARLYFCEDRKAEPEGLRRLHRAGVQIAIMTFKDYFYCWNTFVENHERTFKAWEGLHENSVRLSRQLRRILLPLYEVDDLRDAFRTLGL
Potency is the fitted concentration of half-maximal effect.

SMILES	Potency
COc1ccccc1N1CCN(CCCNC(=O)c2cnn(-c3ccccc3Cl)c2C2CCN(C(=O)OC(C)(C)C)CC2)CC1	inactive
CC(C)NS(=O)(=O)c1ccc(C(=O)NCC(=O)O)cc1	inactive
N#CCCc1c(O)ccc2ccccc12	inactive
COc1ccccc1CN1CCC(CNC(=O)c2cnn(-c3ccccc3Cl)c2C2CCN(C(=O)OC(C)(C)C)CC2)CC1	44.7 µM (active)
COc1ccccc1Nc1c2c(nc3ccc(NC(=O)/C=C/c4cc(OC)c(OC)c(OC)c4)cc13)CCCC2	44.7 µM (active)
COC(=O)c1cc(S(=O)(=O)Nc2ccc(C)c(F)c2)c[nH]1	inactive
Cc1ccccc1/C=C1\CCc2ccccc2C1=O	inactive
CN(Cc1c(F)cccc1Cl)C(=O)c1ccc(NS(C)(=O)=O)cc1	inactive
CCn1nc(C)cc1-c1nn2c(-c3cccc(Cl)c3Cl)nnc2s1	inactive
O=C(O)C1CCN(C(=O)Cn2ccc3c(Br)cccc32)CC1	inactive
Cc1cc(C(=O)OCc2cccc(C#N)c2)c(C)o1	inactive
CC(C)c1ccc2c(c1)c(SC(C)(C)C)c(CC(C)(C)C(=O)O)n2Cc1ccc(Cl)cc1	79.4 µM (active)
COCCNc1nc(-c2ccccc2)c2cc(Br)ccc2n1	inactive
Cc1c(Cl)cccc1NC(=O)C1CCCN(C(=O)c2cnn(-c3ccccc3)c2-n2cccc2)C1 (stereo unspecified)	22.4 µM (active)
CC(C)CCNC(=S)Nc1cccc(C(F)(F)F)c1	inactive
Cc1nn(CCC(=O)Nc2c(Cl)cccc2Cl)c(=O)c(C#N)c1C	inactive
COc1cc(C(=O)Oc2ccc(C(C)=O)cc2)ccc1C	inactive
CCOc1ccc(C(=O)Nc2ccc3nc4c(c(Nc5ccccc5OC)c3c2)CCCC4)cc1	inactive
Cc1nc2nc(SCC(=O)c3ccccc3)[nH]c2cc1Br	inactive
COc1ccc(OC)c(CNC(=O)c2scnc2C)c1	inactive
COc1ccc(CCC(=O)NCc2ccc3c(c2)CCN3C(=O)c2ccc(F)cc2)cc1	inactive
C=CCn1c(Oc2ccc(F)cc2)nc2c1c(=O)n(C)c(=O)n2C	inactive
O=C(O)c1ccc(-c2ccccc2)cc1C(=O)O	inactive
Cc1ccc(CNC(=O)c2scnc2C)cn1	inactive

SMILES	Potency
CCn1c(SCC(=O)N2CCc3ccccc32)nnc1C(C)NC(=O)c1ccccc1F (stereo unspecified)	inactive
O=C(COC(=O)CC12CC3CC(CC(C3)C1)C2)Nc1ccc([N+](=O)[O-])cc1C(F)(F)F	inactive
O=S1(=O)C=CC(N(Cc2ccccc2)Cc2ccccc2F)C1 (stereo unspecified)	inactive
Cc1cc(O)c2c(C)c(CC(=O)Nc3nc4ccccc4[nH]3)c(=O)oc2c1	inactive
CC(=O)Oc1c(Cl)cc(Cl)cc1Sc1cc(Cl)cc(Cl)c1OC(C)=O	inactive
O=C(NC1CC1)c1cc(-c2ccc(Cl)cc2)nc2ccccc12	inactive
CCCCNC(=O)CSc1c2c(nc3cc(Cl)ccc13)CCCC2	inactive
O=C1SCCC1NC(=O)C(Sc1ccccc1)c1ccccc1 (stereo unspecified)	inactive
CCCCCCCCS(=O)(=O)CCCCCCC(=O)O	inactive
Cc1[nH]nc2c1C(c1cccc(OCc3ccc(Cl)cc3)c1)C(C#N)=C(N)O2 (stereo unspecified)	inactive
Cc1cccc(NC(=O)C(C#N)C(=O)CC(C)(C)C)c1 (stereo unspecified)	inactive
N#Cc1cccc(NC(=S)NCCc2ccccc2)c1	inactive
N#Cc1ccc(COC(=O)CCC(=O)c2ccccc2)cc1	inactive
O=C(NC(CCCc1ccccc1)c1ccccc1)c1ccc[n+]([O-])c1 (stereo unspecified)	inactive
CC(=O)N1CCC(NC(=O)c2cc(C)nc3cc(F)ccc23)CC1	inactive
Cc1cccc(CC(=O)N2CC(=O)Nc3ccc(F)cc3C2c2ccccc2)c1 (stereo unspecified)	inactive
Cc1c(F)cccc1NC(=O)C12CC3CC(CC(C3)C1)C2	inactive
C(#CCN1CCCCC1)COC(c1ccccc1)c1ccccc1	inactive
Cc1nnc(SCC(=O)NCc2ccccc2Cl)c2nn(-c3ccccc3)c(C)c12	inactive
COc1ccc(CNC(=O)/C=C/c2ccc(C)cc2)cc1	inactive
CCOC(=O)C1CCN(C(=O)COC(=O)c2cn(-c3ccccc3)nc2-c2ccc(Cl)cc2)CC1	inactive
O=C(c1cnn(-c2ccc(F)cc2)c1-n1cccc1)N1CCN(c2ccc(F)cc2)CC1	inactive
CC(=O)c1c(C)[nH]c(C(=O)C(C)SCc2ccc(Cl)cc2)c1C (stereo unspecified)	inactive
C=CCNCc1ccc(CC)cc1	inactive

SMILES	Potency
Cc1cc(-c2ccccc2)c(-c2nc3ccccc3s2)[nH]1	inactive
COc1ccc(NC(=O)Cc2ccc3c(c2)OCCO3)cn1	inactive
COc1ccc(-c2cc3c(=O)n(CC(=O)NCc4cccc(Br)c4)ncn3n2)cc1	inactive
Cc1cc(NC(=O)C(C)Sc2nc(NC3CC3)c3ccccc3n2)no1 (stereo unspecified)	inactive
Cc1cc(C(=O)O)c(C)n1CC(F)(F)F	inactive
Cc1c(Cl)cccc1NC(=O)C1CCCN(c2ncnc3onc(C)c23)C1 (stereo unspecified)	inactive
CCCCn1c(CNC(=O)C23CC4CC(CC(C4)C2)C3)nnc1SCC(=O)Nc1ccc(C)cc1	44.7 µM (active)
Cc1ccc(CC(=O)NC2(C)CCCc3ccccc32)cc1 (stereo unspecified)	inactive
O=C(O)c1ccc(I)c(Br)c1	inactive
Cc1cccc(C(=O)OC2CCCN(C)C2)c1 (stereo unspecified)	inactive
O=C(NCCc1ccccc1)c1[nH]c2ccccc2c1Cl	inactive
COC(=O)Cc1c(C)c2ccc(OCc3cccc(Cl)c3)cc2oc1=O	inactive
NC(=O)NNC(=S)Nc1ccc(SC(F)F)cc1	inactive
CCc1ccc(-c2csc(/C(C#N)=C\Nc3ccccc3C)n2)cc1	inactive
CCCCNc1oc(/C=C/c2ccc(OCC)cc2)nc1C#N	inactive
Cc1ccc(NC(=O)Cn2c(=O)c3c(ncn3CC(C)C)n(CC(C)C)c2=O)cc1F	inactive
O=C(CCCCC(=O)OCC(=O)c1ccc(Br)cc1)OCC(=O)c1ccc(Br)cc1	inactive
O=[N+]([O-])c1ccc2nc(Cl)ccc2c1	inactive
O=C(Cc1ccc(Cl)c(Cl)c1)NCC1CN(Cc2ccccc2)CCO1 (stereo unspecified)	inactive
O=C(CCCOC(=O)c1cc(Cl)ccc1[N+](=O)[O-])c1ccc(Br)cc1	inactive
COc1cccc(N=C2NN=C(c3ccc4c(c3)CC(C)N4S(C)(=O)=O)CS2)c1 (stereo unspecified)	inactive
Cc1ccccc1C(C)NC(=O)c1cc(-c2ccccc2)n[nH]1 (stereo unspecified)	inactive
COc1ccc(-c2csc(N)c2C#N)cc1	inactive
